# Measured values: PubChem BioAssay AID2205 (University of Pittsburgh Molecular Library Screening Center, 2009)
# Among all 200,000 compounds or so, about 1,600 (0.8%) were called active.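 The calls were made as follows: active = plate Z-score above 3 for both tubulin-high and condensed-nucleus cell shares, with cell loss under 80%, at 10 µM; inactive = the rest, inconclusive results apart.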 The sample as a whole holds a higher share of actives than the screen did.
# Assay: microtubule stabilizers in HeLa cells, primary screen, imaging, high-content imaging (AID 2205);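 as to % tubulin-high responders: anti alpha tubulin signal scored within the nucleus-defined area of each cell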;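 as to toxicity: 0% = mean cell density of plate MIN control wells and 100% = no cells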
# Details: HeLa tubulin immunostaining HCS, 24 h, at 10 µM; % Hoechst-high responders: measured here: nuclear condensation Hoechst responders, stronger effect = higher value, share of cells brighter than vehicle mean+2SD; % tubulin-high responders: stronger effect = higher value, share of cells brighter than vehicle mean+2SD; toxicity: measured here: cytotoxicity by cell density
SMILES,% Hoechst-high responders [%],% tubulin-high responders,toxicity [%]
Cc1ccccc1NCC(=O)N/N=C\c1ccc([N+](=O)[O-])s1,2.71,2.44% (inactive),1.44
COc1ccc(-c2n[nH]c(C)c2-c2ccc(OC)c(OC)c2)c(O)c1,19,42.8% (active),76
COc1ccc(C(=O)NC(=S)Nc2ccc(N3CCCC3)cc2)cc1OC,1.47,1.79% (inactive),9.06
C[n+]1ccccc1C1CCCC/C1=N\Nc1ccc([N+](=O)[O-])cc1[N+](=O)[O-] (centres undefined),1.98,5.56% (inactive),5.84
O=C(NN=C1CCC(=NNC(=O)c2cccnc2)CC1)c1cccnc1,2.04,1.75% (inactive),6.55
CCOc1ccc(C2c3[nH]c4ccccc4c3CCN2Cc2cn(CC)nc2C)cc1 (centres undefined),3.06,2.78% (inactive),2.13
CCS(=O)(=O)Nc1ccc(C2=NN(C(C)=O)C(c3cccs3)C2)cc1 (centres undefined),60.7,26.1% (active),26.6
FC(F)(F)c1nnc2ccc(N3CCN(c4ccccc4)CC3)nn12,1.98,0.88% (inactive),7.36
Cn1cccc1/C=N/NC(=O)c1ccc(OC(F)(F)C(F)F)cc1,2.53,6.72% (inactive),7.37
CCc1cc2cc(OC)ccc2nc1SCC(=O)Nc1cc(OC)c(OC)cc1C(=O)O,1.91,2.13% (inactive),7.82
Cc1cc(-c2csc(N)n2)c(C)n1-c1ccccc1,2.12,6.37% (inactive),3.22
O=C(COC(=O)c1cc(=O)[nH]c2ccccc12)Nc1nc(-c2cccc(Br)c2)cs1,3.67,2.11% (inactive),8.74
COc1ccc(N2CCN(C(=O)C3CCN(S(=O)(=O)c4ccc(C)cc4)CC3)CC2)cc1,2.46,4.98% (inactive),9.28
COc1cccc(OC)c1C(=O)Nc1ccc(N2CCCCC2)cc1,2.3,2.03% (inactive),6.37
CCC(=O)/C=C1\Sc2ccccc2N1CC,0.853,4.83% (inactive),6.64
Cc1ccc(S(=O)(=O)N(C)C2(C)CCS(=O)(=O)C2)cc1 (centres undefined),1.21,1.1% (inactive),7.98
O=C(c1cn(-c2ccccc2)nc1-c1cc2ccccc2oc1=O)N1CCOCC1,1.17,1.1% (inactive),0.611
Cc1cccc(-c2ncc(CN3CCC(CO)(CCCc4ccccc4)CC3)cn2)c1,2.55,2.1% (inactive),2.96
O=C(Nc1ccon1)c1sc2ccccc2c1Cl,2.6,2.29% (inactive),5.2
O=C(c1cc(=O)c2ccccc2o1)N1CCN(c2ccccc2)CC1,2.26,4.68% (inactive),10.7
COc1ccc(CC(NC(C)=O)C(=O)NC2CCN(C(=O)C3CC3)CC2)cc1OC (centres undefined),1.12,2.29% (inactive),9.53
CSc1nc(N(C)NC(=O)c2cccc(C)c2)c2ccccc2n1,33.9,13.4% (inactive),39.2
Cc1ccc2nc(-c3ccncc3)cc(C(=O)Nc3ccc4c(c3)OCCO4)c2c1,4.59,3.49% (inactive),10
